Molecular target: GPAA1
Assay: pooled miR-30 sensor sort-seq; sequence = guide strand
Conditions: shRNA

| Sequence | sensor-assay potency score (higher = more potent) |
| --- | --- |
| TTGAGGCGCAGCACTAGGCGGG | -0.543 |
| TATAGCGCTCGTGGGTCTCATC | -1.61 |
| TTCCGGGAGAAACTCTGCGTGT | -1.01 |
| TTCTGTTACCAGGAAGACGATA | -1.01 |
| TTCTCCGACATGTAAGTGCGCT | -0.864 |
| TTCAGTGCCATCCAGCCCCTGT | -0.292 |
| TTTCCGGGAGAAACTCTGCGTG | -0.575 |

Molecular target: GPATCH3
Assay: as above
Conditions: shRNA

| Sequence | sensor-assay potency score (higher = more potent) |
| --- | --- |
| TCTGTCATAGTACACACTCATG | -1.69 |
| TAAGCCTCTGAGCTTGAGCCAA | -0.945 |
| TAAAACACCAGGCCAGAGCCAC | -0.98 |
| TTAGGGCAGAGTTAGGAGCGGC | -0.764 |
| TTAGAGACCAAAGACAAGCGGT | 0.0667 |
| TGTACACACAAGCTCTTCCTGC | -0.536 |
| TATTTCTTCACCCTCTGCTGTA | -0.595 |
| TTGAGCTCAATCTCCTCCTCAA | 0.169 |
| TTCCGTGACGTCGCACACCCAA | -0.81 |
| TAAAATAGCTCCGTAAATGGGC | -0.362 |

Molecular target: GPBAR1
Assay: as above
Conditions: shRNA

| Sequence | sensor-assay potency score (higher = more potent) |
| --- | --- |
| TTGGGTGGTAGGCAATGCTGGG | -0.797 |
| TGCTTTGGCTGCTTGGGTGGTA | -0.379 |
| ATGTGGGCAATGCCAGACCCGT | -2.11 |
| CTGTGTAGCGCTGATCGCCCAG | -1.64 |
| TGGTAGGCAATGCTGGGGCCGG | -1.84 |
| AGGAGGGACAACAGTGTCCCAG | -1.92 |
| ACTGCTTTGGCTGCTTGGGTGG | -1.37 |
| TGCACTGGCACTTCCTAGGGAG | -0.377 |
| TTCCACAGCCCTGGCAATGTGG | -1.2 |
| TAGCGCTGATCGCCCAGCCCCA | -1.62 |
| TGGGTGGTAGGCAATGCTGGGG | -1.2 |
| TGTGTAGCGCTGATCGCCCAGC | -1.16 |

Molecular target: GPIHBP1
Assay: as above
Conditions: shRNA

| Sequence | sensor-assay potency score (higher = more potent) |
| --- | --- |
| TCATCTTCCTCGTCGTAGTCAT | -0.418 |
| TTCAACCTCATCCTCATCTTCC | -0.334 |
| ATCCTCATCTTCCTCGTCGTAG | -0.474 |
| ATGAGGGTTGTGCAGGTCTGGC | -1.69 |
| TTCCTCGTCGTAGTCATCTGGC | -0.201 |
| ATGTGAGCAGTTCTGCGTCAGG | -1.72 |
| TTGCACAGGCTGGACTGGCAGC | -1.25 |
| TGTTGGTCTCCTCCTCTTCAAC | -1.59 |
| TCGTCGTAGTCATCTGGCCCGT | -1.29 |
| TTCCTCTTCCTCCTGCTGTGTC | -0.491 |
| TTCTGCGTCAGGTTGCAGCGCT | -0.795 |

Reference: the OligoGym collection
